The results in this text go back to PubChem BioAssay.

Structures are written as SMILES.

For experiment [1], the system named is Human papillomavirus type 1a protein E7 (residues 44-93). Kind of experiment: small molecules binding HPV E7 44-93 – biochemical, small-molecule microarray, residues 44-93, 635 nm fluorescence, primary screen (AID 1108).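 Further: E7 fragment applied at 1 µg/mL in TBST for 1 h at 4 C; score combines spot fluorescence with its signal to noise ratio.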 The note with it: fluorescence 635 nm, higher = more signal.
The nature of experiment [2]: hepatitis C replication reporter changes, two-sided – Huh7 cells, luciferase reporter, HCV replication inhibitor project, primary screen (AID 1109).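 Further: huh7 hepatoma cells harbouring a luciferase neomycin HCV replicon reporter; luciferase luminescence as measure of HCV replicon replication; test concentration not given here.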 The note with it: Huh7 HCV replicon luciferase reporter, 48 h; higher = more signal.
Experiment [3] addresses Left-right determination factor 2 (Homo sapiens) (UniProt O00292). The experiment in a line: small molecules binding LEFTY2 protein – biochemical, small-molecule microarray, 635 nm fluorescence scan, primary screen (AID 1110). The note with it: higher = more signal.
Experiment [4] addresses Calmodulin-1 (Homo sapiens) (UniProt P0DP23). The experiment in a line: small molecules binding calmodulin-1 with EGTA – biochemical, small-molecule microarray, Cy5-labelled CALM1, profiling panel (AID 1111).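 Further: labelled calmodulin applied in Tris saline Tween buffer holding calcium plus EGTA and DTT.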 The following applies: Cy5-CALM1 binding fluorescence, higher = more signal.
Experiment [5] shares this target. Kind of experiment: small molecules binding Ca-loaded calmodulin-1 – biochemical, small-molecule microarray, Cy5-labelled CALM1, plus calcium, artefact control for SMM control-protein annotation, profiling panel (AID 1112).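 Further: score merges spot fluorescence with signal to noise from triplicate slides.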 The following applies: Cy5-CALM1 binding fluorescence, higher = more signal.
Experiment [6] can be described thus: probe aWnt5a binding to arrayed compounds – biochemical, biotinylated probe, 635/667 nm fluorescence, primary screen (AID 1113).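 Further: score merges 667 nm fluorescence intensity with signal-to-noise per printed feature.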 The note with it: small-molecule microarray, higher = more signal.
Experiment [7] in a line: probe aShh binding to arrayed compounds – biochemical, biotinylated probe, 635/667 nm fluorescence, primary screen (AID 1114).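 Further: probe is biotin-labelled aShh protein from a stem cell growth factor screen; measures binding of labelled protein to compounds printed on the slide; score merges feature fluorescence at 667 nm with signal-to-noise.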 The following applies: small-molecule microarray, higher = more signal.
Experiment [8] can be described thus: probe aNog binding to arrayed compounds – biochemical, biotinylated probe, 635/667 nm fluorescence, primary screen (AID 1115).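 Further: probe is biotinylated aNog protein used at 0.15 µg/mL for 1 h at 4 C; z-score combines 667 nm fluorescence of each spot with its signal to noise.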 The following applies: small-molecule microarray, higher = more signal.
In experiment [9] the target is Torsin-1A-interacting protein 1 (Homo sapiens) (UniProt Q5JTV8). Kind of experiment: compound microarray binding of lysate hLAP1 – cell lysate, small-molecule microarray, COS7 lysate, 635/667 nm fluorescence, primary screen (AID 1116). The following applies: 635 nm fluorescence, higher = more signal.
Sequence of Torsin-1A-interacting protein 1 (Homo sapiens) (Q5JTV8 whole entry, looked up): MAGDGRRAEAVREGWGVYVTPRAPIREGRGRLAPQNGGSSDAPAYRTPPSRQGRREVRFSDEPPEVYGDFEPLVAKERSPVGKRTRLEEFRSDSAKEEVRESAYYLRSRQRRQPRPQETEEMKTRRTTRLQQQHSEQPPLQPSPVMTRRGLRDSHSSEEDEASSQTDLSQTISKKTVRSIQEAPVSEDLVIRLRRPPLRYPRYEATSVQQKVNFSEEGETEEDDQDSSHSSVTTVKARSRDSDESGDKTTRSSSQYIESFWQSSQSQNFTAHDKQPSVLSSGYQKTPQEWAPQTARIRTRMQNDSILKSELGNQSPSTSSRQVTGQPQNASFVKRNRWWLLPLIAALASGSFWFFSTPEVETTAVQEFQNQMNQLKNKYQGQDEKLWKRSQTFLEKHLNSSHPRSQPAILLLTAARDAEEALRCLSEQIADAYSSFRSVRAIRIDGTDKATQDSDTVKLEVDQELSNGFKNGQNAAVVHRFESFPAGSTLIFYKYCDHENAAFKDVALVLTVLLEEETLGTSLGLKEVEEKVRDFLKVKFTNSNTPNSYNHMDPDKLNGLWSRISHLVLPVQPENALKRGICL
Experiment [10] has as its target Alpha-bungarotoxin (Bungarus multicinctus) (UniProt P60615). The experiment in a line: compounds binding labelled alpha-BTX control protein – biochemical, small-molecule microarray, Alexa647 label, 635/667 nm fluorescence, artefact control for SMM control protein annotation, profiling panel (AID 1117). The note with it: alpha-BTX-A647 binding fluorescence, higher = more signal.

Sequence of Alpha-bungarotoxin (Bungarus multicinctus) (P60615 whole entry, looked up): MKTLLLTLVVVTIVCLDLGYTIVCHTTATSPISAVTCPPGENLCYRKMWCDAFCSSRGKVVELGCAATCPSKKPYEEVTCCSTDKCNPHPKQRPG
Sequence of Left-right determination factor 2 (Homo sapiens) (O00292 whole entry, looked up): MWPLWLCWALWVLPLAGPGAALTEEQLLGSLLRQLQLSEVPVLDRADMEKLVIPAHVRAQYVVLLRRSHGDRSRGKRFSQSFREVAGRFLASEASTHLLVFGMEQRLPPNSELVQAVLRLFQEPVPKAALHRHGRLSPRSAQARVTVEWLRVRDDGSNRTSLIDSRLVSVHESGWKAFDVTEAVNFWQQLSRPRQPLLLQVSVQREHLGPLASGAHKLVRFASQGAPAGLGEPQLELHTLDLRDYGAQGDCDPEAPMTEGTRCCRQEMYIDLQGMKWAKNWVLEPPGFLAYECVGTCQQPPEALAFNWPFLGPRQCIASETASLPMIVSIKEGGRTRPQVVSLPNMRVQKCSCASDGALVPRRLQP

For `CON=C1[C@H]2CCn3c(=O)n(-c4ccccc4)c(=O)n3[C@H]2[C@H](O)[C@@H]2O[C@H]12`, the composite z-score is 0.548 in [1]; 0.661 in [3]; -0.345 in experiment [4]; -0.536 in [5]; -0.0445 in experiment [6]; -0.138 in [7]. In addition, the composite z-score in [8] was -0.158; in experiment [9] it was -0.501; in experiment [10], 0.269. Besides, in experiment [2], the z-score was -2.1.
With `COc1cccc([C@H]2Oc3ccc(OC)cc3C(=NO[C@@H](C)c3cn([C@H](CO)Cc4ccccc4)nn3)[C@@H]2O)c1`, the composite z-score in experiment [1] was -0.429; in experiment [3], -0.36; in experiment [4], 0.465; in [5], -0.0011; in experiment [6] it was -0.0836; in [7], 0.0121. In addition, the figures for the composite z-score in experiment [8], in experiment [9] and in experiment [10] were 0.0918, -0.0881 and -0.417, respectively. In experiment [2], this compound returned a z-score of -0.727.
Regarding `Cc1cc2c(nc1C)CCCN2CC(O)CN1CCCc2nc(C)c(C)cc21`, the composite z-score in experiment [1] is 0.142; in experiment [3] it was 0.368; in experiment [4], 0.239; in experiment [5] it was -0.322; in [6], 0.308; in experiment [7], 0.699. Moreover, the composite z-score in experiment [8] was 0.568; in experiment [9], 3.26; in experiment [10], 1.42. In [2], the z-score was -0.107.
Consider `CCN1C(=O)[C@H]2[C@H]3[C@H](O)[C@H](O)CC(=O)[C@@H]3CC[C@H]2C1=O`, for which the composite z-score was 0.869 in experiment [1]; 0.685 in experiment [3]; 0.0536 in experiment [4]; -0.493 in experiment [5]; -0.192 in [6]; -0.138 in [7]. For the same compound, the composite z-score was -0.237 in experiment [8], 0.467 in experiment [9] and 0.488 in experiment [10]. Further, in experiment [2], the z-score worked out at 0.105.
`CO[C@H]1COC(=O)CC=C[C@@H](C)[C@H](OC)COC(=O)CCC[C@@H]1C`: the composite z-score in experiment [1] is -1.16; in experiment [3] it was 0.797; in [4] it was -1.03; in experiment [5], -1.29; in experiment [6], -0.0751; in [7], -0.0709. Also, the composite z-score is -0.238 in experiment [8], 0.389 in experiment [9] and -0.069 in experiment [10]. The z-score in experiment [2] was -1.3.
`CO[C@H]1COC(=O)CC=C[C@H](C)[C@@H](OC)COC(=O)[C@H](C)COC(=O)CC=C[C@@H]1C`: the composite z-score was -0.61 in [1]; 1.33 in [3]; -0.774 in experiment [4]; -1.62 in [5]; -0.154 in experiment [6]; -0.439 in [7]. Moreover, the composite z-score was -0.303 in experiment [8], -0.396 in [9] and -0.876 in [10]. In experiment [2], the z-score stood at 0.507.
Regarding `C=CC[C@@H]1C=C[C@H](ON=C(C)CCN2CCc3nc(-c4ccccc4)c(-c4ccccc4)cc3C2)[C@@H](CO)O1`, the composite z-score in experiment [1] was 1.36; in [3], 0.407; in experiment [4], 0.636; in experiment [5], -0.252; in experiment [6] it was -0.0735; in experiment [7], -0.0626. For the same compound, the figures for the composite z-score in experiment [8], in experiment [9] and in experiment [10] were -0.303, 0.782 and 0.729, respectively. In experiment [2], this compound returned a z-score of -1.81.
On to `COC(=O)[C@H](C)NC(=O)CCC1CC(OC(=O)NCc2cccc3ccccc23)CC2(CCCC(COC(=O)NCC(c3ccccc3)c3ccccc3)O2)O1` (stereo not given in full), for which the composite z-score in [1] was 1.32; in experiment [3], 0.889; in [4], -0.0132; in experiment [5] it was -0.265; in [6] it was -0.0185; in experiment [7] it was -0.273. Besides, the figures for the composite z-score in experiment [8], in experiment [9] and in [10] were -0.0157, 0.345 and 0.0226, respectively. In [2], this compound returned a z-score of -0.977.
As for `CCN1C(=O)[C@@H]2[C@H]3C(=CC[C@@H]2C1=O)C1(OCCCO1)[C@H]1O[C@H]1[C@H]3O`, the composite z-score in experiment [1] was 1.38; in [3], 0.352; in experiment [4] it was 0.669; in [5], -0.536; in experiment [6], 0.0293; in experiment [7], -0.304. Further, the composite z-score in [8] was 0.194; in [9], 1.27; in experiment [10], 0.857. For the same compound, in [2], the z-score was -4.67.
As for `COC(=O)[C@@H]1CC[C@H](C)[C@@H](c2ccc(C)cc2)N1C(=O)c1ccc(C=NOCC[C@@H]2C=C[C@H](OC(C)=O)[C@@H](COC(C)=O)O2)cc1`, the composite z-score in experiment [1] was 0.875; in experiment [3] it was 0.465; in [4], -0.0548; in experiment [5], -0.141; in experiment [6], -0.0778; in [7], -0.0553. Further, the composite z-score in experiment [8] was -0.37; in experiment [9], 1.41; in experiment [10], 0.646. Also, the z-score in experiment [2] is -0.852.
Consider `CCOC(=O)C1=NO[C@@]2(C=C(Br)C3(OCCCO3)[C@H]3O[C@H]32)C1`, for which the composite z-score in [1] was 0.339; in [3], 1.13; in [4] it was -2.14; in [5] it was -2.64; in experiment [6], -0.138; in experiment [7], 0.0952. The composite z-score was -0.452 in [8], -0.143 in [9] and 2.04 in experiment [10]. In addition, the z-score in experiment [2] was -0.154.
Take `COc1ccc(O[C@@H]2[C@H](O)CO[C@@H]2C=Cc2ccccc2)cc1`: the composite z-score was 0.16 in experiment [1]; 0.138 in experiment [3]; 0.0425 in [4]; -0.665 in experiment [5]; -0.148 in experiment [6]; -0.399 in [7]. Moreover, the composite z-score is -0.111 in experiment [8], 0.288 in experiment [9] and 0.369 in experiment [10]. In experiment [2], this compound gave a z-score of 0.238.
In the case of `CCOC(=O)[C@H](Cc1ccccc1)NC(=O)OC1CC(CCC2CC(CC)=NO2)OC2(CCCC(COC(=O)NCCC(C)C)O2)C1` (stereo not given in full), the composite z-score is 0.836 in experiment [1]; 0.0791 in [3]; 0.426 in experiment [4]; 0.0002 in experiment [5]; 0.0292 in experiment [6]; -0.195 in [7]. Besides, the composite z-score was 0.152 in experiment [8], 0.309 in [9] and 0.426 in experiment [10]. The same compound came in with a z-score in [2] of -1.39.
On to `C#CCCCON=C1C[C@@H](O)[C@@H](O)[C@@H]2[C@@H]3C(=O)N(C(C)(C)C)C(=O)[C@@H]3CC[C@H]12`, for which the composite z-score in [1] was -0.149; in experiment [3] it was -0.0304; in experiment [4], -0.245; in experiment [5] it was -0.0493; in experiment [6], 0.0926; in experiment [7] it was -0.154. Further, the composite z-score in experiment [8] was -0.0675; in experiment [9], -0.0059; in experiment [10], 1.27. Also, the z-score in experiment [2] was -0.134.
With `CCc1cc2c(nc1CC)CCN(CCC(C)=NOC[C@H]1O[C@H](c3ccccc3)C=C[C@@H]1Oc1ccc(OC)cc1)C2`, the composite z-score in experiment [1] is 0.371; in experiment [3], -0.0061; in [4], -0.112; in experiment [5], 0.366; in experiment [6], -0.0944; in experiment [7] it was 0.0639. The composite z-score in experiment [8] is -0.0065; in [9] it was 0.76; in [10], 0.292. The same compound had a z-score in experiment [2] of -3.16.
As for `CC(=O)OC[C@H]1OC(ON=CC[C@@H]2C=C[C@H](OC(C)=O)[C@@H](COC(C)=O)O2)[C@H](OC(C)=O)[C@@H](OC(C)=O)[C@@H]1OC(C)=O` (stereo not given in full), the composite z-score in [1] is 0.781; in [3], 0.624; in [4], -0.0804; in experiment [5], -0.819; in experiment [6], -0.0957; in experiment [7] it was -0.154. In addition, the composite z-score in experiment [8] was -0.144; in experiment [9], -0.0191; in [10], -0.461. The z-score in experiment [2] is -0.3.
Regarding `CC(=O)OC[C@H]1O[C@H](C#Cc2ccccc2)C=C[C@@H]1OC(C)=O`, the composite z-score in experiment [1] is -0.234; in [3], 0.711; in experiment [4] it was -0.376; in [5], -0.449; in experiment [6] it was -0.119; in experiment [7], -0.124. Further, the composite z-score was 0.115 in experiment [8], 0.288 in [9] and -0.686 in [10]. This compound also came in with a z-score in [2] of -2.92.
